Test results from ChEMBL document CHEMBL1201862, “PubChem BioAssay data set” (2004).
The whole screen tested about 400,000 compounds, of which about 2,100 (0.53%) were called active. Not shown: some 14% with an inconclusive outcome. This is one part of a sample in which actives are shown more often than they occur. No rule for the calls is given here.

biological target: Ataxin-2 (Homo sapiens) (UniProt Q99700); experiment: qHTS for Inhibitors of ATXN expression.; format: functional
Sequence (Q99700 whole entry): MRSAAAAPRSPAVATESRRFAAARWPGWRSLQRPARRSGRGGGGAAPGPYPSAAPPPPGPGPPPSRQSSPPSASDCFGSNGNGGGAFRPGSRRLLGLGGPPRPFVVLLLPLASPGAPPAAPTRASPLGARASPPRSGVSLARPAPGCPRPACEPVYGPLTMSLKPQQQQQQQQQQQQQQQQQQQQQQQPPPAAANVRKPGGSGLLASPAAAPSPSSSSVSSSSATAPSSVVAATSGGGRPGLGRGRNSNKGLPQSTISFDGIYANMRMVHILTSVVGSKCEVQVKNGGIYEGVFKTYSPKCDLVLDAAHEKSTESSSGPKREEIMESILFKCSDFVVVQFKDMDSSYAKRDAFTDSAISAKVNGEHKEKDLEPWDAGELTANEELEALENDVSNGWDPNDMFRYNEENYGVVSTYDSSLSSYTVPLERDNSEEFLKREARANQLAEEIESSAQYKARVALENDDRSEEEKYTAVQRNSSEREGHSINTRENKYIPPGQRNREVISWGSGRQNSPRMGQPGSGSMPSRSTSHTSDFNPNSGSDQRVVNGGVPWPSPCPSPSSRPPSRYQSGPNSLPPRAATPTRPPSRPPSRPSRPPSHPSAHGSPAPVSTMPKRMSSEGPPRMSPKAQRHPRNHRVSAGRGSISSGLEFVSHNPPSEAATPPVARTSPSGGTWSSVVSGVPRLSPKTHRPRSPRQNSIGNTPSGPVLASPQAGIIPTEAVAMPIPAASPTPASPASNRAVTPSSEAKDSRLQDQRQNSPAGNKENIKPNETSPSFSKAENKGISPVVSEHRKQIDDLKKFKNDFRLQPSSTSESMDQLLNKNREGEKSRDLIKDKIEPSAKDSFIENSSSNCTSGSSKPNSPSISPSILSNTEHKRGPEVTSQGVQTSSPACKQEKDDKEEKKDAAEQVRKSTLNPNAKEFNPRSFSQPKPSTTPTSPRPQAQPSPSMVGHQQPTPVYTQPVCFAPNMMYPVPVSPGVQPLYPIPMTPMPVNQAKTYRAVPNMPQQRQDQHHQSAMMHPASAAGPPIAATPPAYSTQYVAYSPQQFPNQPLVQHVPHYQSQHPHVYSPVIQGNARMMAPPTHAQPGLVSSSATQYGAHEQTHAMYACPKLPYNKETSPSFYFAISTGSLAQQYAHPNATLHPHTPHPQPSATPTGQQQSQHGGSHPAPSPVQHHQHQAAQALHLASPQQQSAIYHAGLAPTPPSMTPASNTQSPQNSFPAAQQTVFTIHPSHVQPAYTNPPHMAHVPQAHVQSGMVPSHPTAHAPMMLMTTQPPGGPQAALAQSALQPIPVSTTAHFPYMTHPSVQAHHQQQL

Row | Structure (SMILES) | Potency
1 | NC(=S)N/N=C1\CCOc2ccc(Cl)cc21 | 22.4 µM (active)
2 | Cc1cc(C)cc(NC2=C(c3ccccc3)C(=O)c3ccccc32)c1 | 20 µM (active)
3 | Nc1ccccc1-n1nc2ccc3ccccc3c2n1 | inactive
4 | Cc1nc2ccc(NC(S)=NC3CCCCC3)cc2nc1C | inactive
5 | CC(C)(C)C(=O)NC(=S)Nc1ccc(C(F)(F)F)cc1 | inactive
6 | COc1ccc(CNc2nc3ccccc3n2C(C)C)c(O)c1 | inactive
7 | COc1cc(OC)c(OC)cc1/C=C1\Oc2cc(OCC(=O)N3Cc4ccccc4C[C@H]3C(=O)O)ccc2C1=O | inactive
8 | Cc1ccc2c(c1)OC(c1ccc3c(c1)OCCO3)CC2=O (stereo not drawn) | inactive
9 | O=C(NNC(=O)c1cc2cc(Br)ccc2oc1=O)c1ccc(O)cc1O | inactive
10 | COc1ccc(-c2nc(CCl)cs2)cc1OC | inactive
11 | O=C(OCC1CCNCC1)c1ccc(F)cc1 | inactive
12 | Cc1ccc(Cn2c(C(CO)Nc3nc(-c4ccc(F)cc4)cs3)nc3ccccc32)cc1 (stereo not drawn) | 25.1 µM (active)
13 | N=c1oc2cc(O)ccc2cc1C(=O)Nc1ccc(Br)cc1 | inactive
14 | CCc1nnc(N/C=C2/C(=O)N(c3ccc(Cl)cn3)C(=O)c3ccccc32)s1 | inactive
15 | CS(=O)(=O)c1ccc(C(=O)OCC(=O)NC(=O)C2CCCCC2)cc1[N+](=O)[O-] | 35.5 µM (active)
16 | COc1cccc(-c2ccc3c(N)c(C(=O)Nc4ccccc4C)sc3n2)c1 | inactive
17 | Cc1cc(SCC(=O)Nc2cccnc2Cl)nc2ccccc12 | inactive
18 | COc1cccc(/C=N/n2nnnc2N)c1 | inactive
19 | CCOC(=O)N1C(=O)[C@@](c2ccc(Cl)cc2)(C(C)C)N1C(=O)OCC | 31.6 µM (active)
20 | COc1cc(C(=O)Nc2ccn(C)n2)ccc1OC(F)F | inactive
21 | Cc1ccc(OCC(=O)N(Cc2ccco2)C2CCS(=O)(=O)C2)cc1C (stereo not drawn) | inactive
22 | CCCN(CCC)CCCNC(=O)c1cc2c(=O)n(CC)c3ccccc3c2s1 | inactive
23 | COC/C=C/C1=CC2=CC(=O)C(C)(OC(=O)c3cnc4ccccc4n3)C(=O)C2=CN1Cc1ccccc1 (stereo not drawn) | 12.6 µM (active)
24 | Cn1c(-c2ccc(C#N)cc2)c(C#Cc2ccccc2)c2ccccc21 | inactive
25 | CCOc1ccc2nc(NCCCNS(=O)(=O)c3ccc(C)cc3)c(C#N)cc2c1 | inactive
26 | CCOc1ccc(S(=O)(=O)N(CC)CC(=O)N2CCCC2)cc1C | inactive
27 | COCCNC(=O)c1nn2c(C(F)(F)F)cc(-c3ccccc3)nc2c1Cl | inactive
28 | CC(=O)OCCCNc1cc(Sc2nc3ccccc3s2)c2nonc2c1[N+](=O)[O-] | 12.6 µM (active)
